In the library only some 0.95% were active in any assay of this set; here they are far more common.
LmPK inhibitor – qHTS Assay for Inhibitors of Leishmania Mexicana Pyruvate Kinase (LmPK); purified LmPK, Kinase-Glo ATP luminescence, 1 h; Potency, µM (highest dose often 57.5 µM), without a hit: top-dose activity change, negative = inhibition, actives largely listed as inhibitors; actives 0.37% (n = 290,000)
Target sequence (Q27686 whole entry, looked up): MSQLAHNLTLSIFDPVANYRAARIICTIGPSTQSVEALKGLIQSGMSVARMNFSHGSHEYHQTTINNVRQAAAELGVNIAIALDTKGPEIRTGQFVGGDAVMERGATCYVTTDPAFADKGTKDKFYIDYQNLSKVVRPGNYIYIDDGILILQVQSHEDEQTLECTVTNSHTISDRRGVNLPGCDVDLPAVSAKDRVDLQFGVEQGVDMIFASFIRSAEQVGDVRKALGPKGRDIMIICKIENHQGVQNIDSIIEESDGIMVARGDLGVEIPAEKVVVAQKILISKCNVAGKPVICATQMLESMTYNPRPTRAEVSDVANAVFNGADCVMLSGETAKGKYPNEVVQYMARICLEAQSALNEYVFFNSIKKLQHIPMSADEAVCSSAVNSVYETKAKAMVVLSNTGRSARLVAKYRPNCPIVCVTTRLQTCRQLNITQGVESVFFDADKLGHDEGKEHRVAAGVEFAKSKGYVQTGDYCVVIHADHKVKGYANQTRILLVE
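Pyruvate kinase activity monitored as ATP production (luciferase luminescence). Conditions: 0.1 nM enzyme, 0.5 mM PEP, 0.1 mM ADP, 1 h, RT; normalized against uninhibited and no-enzyme wells.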
Giardia FBPA inh-1 – qHTS Assay for Inhibitors of Fructose-1,6-bisphosphate Aldolase from Giardia Lamblia; AID 2451, 2010; purified Giardia FBPA; actives 0.71% (n = 290,000); Potency, µM (highest dose often 59.6 µM), for inactives: top-dose activity, negative = inhibition, most hits filed as inhibitors; A8B2U2; note: nearly all actives have a fitted effect of over 55% in size
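40 nM FBPA preincubated 10 min at RT with compound (up to 57.5 uM final), then substrate plus GAPDH/TPI/NAD/arsenate coupling and diaphorase/resazurin added. Fluorescence read after 20 min at RT, 525/598 nm.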
TbPYK inhibitor – qHTS of Trypanosoma Brucei Inhibitors; TbPYK enzyme, Kinase-Glo Plus ATP luminescence, 45 min; Potency, µM (doses to about 76.8 µM), inactives show at the highest dose activity, negative = inhibition, most hits filed as inhibitors; actives 0.12% (n = 410,000); AID 624173, 2012; note: nearly all actives have a fitted effect of over 50% in size
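Glycolytic pyruvate kinase of T. brucei was incubated with substrate, test compound and 130 uM ADP for 45 minutes at room temperature. Luminescent Kinase-Glo Plus signal was measured after 10 minutes.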
RE007 growth inh – qHTS Assay for Inhibitors of the HIV-1 protein Vpr; S. pombe RE007 Vpr strain, BacTiter-Glo ATP luminescence, 24 h; Potency, µM (highest dose often 92.2 µM), for the others: at the highest dose activity change, negative = less growth, most hits filed as inhibitors; actives 0.21% (n = 360,000); AID 651644, 2012; active = well fitted falling curve with a large enough effect; inconclusive = small, poorly fitted or top-dose-only effect; inactive = no such curve, though single readings can be large or run the other way; note: nearly all actives have a fitted effect of over 50% in size
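Fission yeast strain RE007, carrying one chromosomally integrated HIV-1 vpr copy, was seeded at OD 0.01 in PMG+AL medium with 23 nL pinned compound. After 24 h at 30 °C and 99% humidity, viability was read by BacTiter-Glo luminescence.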
Giardia growth – qHTS Assay for Inhibitors of Fructose-1,6-bisphosphate Aldolase from Giardia Lamblia: Giardia lamblia growth inhibition | Potency, µM (doses to about 57.5 µM), for inactives: at the top dose activity change, negative = inhibition, actives largely listed as inhibitors | AID 2785, 2010 | Giardia lamblia trophozoite growth inhibition | actives 5% (n = 1,500) | shares compounds with Giardia FBPA inh-1;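 note: trophozoites exposed to compound for 48 h at 37 °C; nearly all actives have a fitted effect of over 70% in size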
Mammalian tox – qHTS Assay for Inhibitors of Fructose-1,6-bisphosphate Aldolase from Giardia Lamblia: Mammalian cellular toxicity | shares compounds with Giardia FBPA inh-1 | mammalian cell viability counter-screen, qHTS | Potency, µM (titrated, usually from 57.5 µM), for inactives: at the highest dose viability change, negative = toxicity, usual class: inhibitors | actives 4% (n = 1,500);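 note: Chinese hamster ovary cells used as mammalian cytotoxicity surrogate; viability measured as cellular ATP by luminescence; compound exposure lasted 48 h before reading; nearly all actives have a fitted effect of over 60% in size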
Giardia FBPA inh-2 – qHTS Assay for Inhibitors of Fructose-1,6-bisphosphate Aldolase from Giardia Lamblia: Primary screen confirmation. purified Giardia aldolase enzyme activity, qHTS. AID 2787, 2010. shares compounds with Giardia FBPA inh-1. Potency, µM (highest dose often 57.5 µM), inactives show top-dose activity change, negative = inhibition, actives largely listed as inhibitors. actives 5% (n = 1,500); note: nearly all actives have a fitted effect of over 45% in size
Rabbit aldolase – qHTS Assay for Inhibitors of Fructose-1,6-bisphosphate Aldolase from Giardia Lamblia: Rabbit FBPA Selectivity | shares compounds with Giardia FBPA inh-1 | Potency, µM (titrated, usually from 57.5 µM), for the others: at the highest dose activity, negative = inhibition, most hits filed as inhibitors | AID 2794, 2010 | Rabbit muscle FBPA enzyme inhibition, selectivity counter-screen | actives 4% (n = 1,500); note: nearly all actives have a fitted effect of over 60% in size
GAPDH coupling – qHTS Assay for Inhibitors of Fructose-1,6-bisphosphate Aldolase from Giardia Lamblia: Coupling assay counterscreen confirmation; Potency, µM (doses to about 57.5 µM), for inactives: at the highest dose activity change, negative = inhibition, usual class: inhibitors; actives 6% (n = 1,500); AID 2795, 2010; GAPDH coupling enzyme counterscreen, biochemical, qHTS; shares compounds with Giardia FBPA inh-1; note: nearly all actives have a fitted effect of over 55% in size
* hit, by the source's call; ? = inconclusive; nt = no result shown; [ ] = dose if it differs, or a comment. Unless noted, calls come from the whole dose curve; as a rule, active = well fitted curve in the direction sought with a large enough effect; inconclusive = small, poorly fitted or top-dose-only effect, or another doubt; inactive = no such curve, though single readings can be large; an effect the other way counts as inactive or inconclusive. % is set by controls: 0 for no effect and ±100 for the full control effect; potency is the fitted concentration of half-maximal effect.

SMILES	LmPK inhibitor	Giardia FBPA inh-1	TbPYK inhibitor	RE007 growth inh	Giardia growth	Mammalian tox	Giardia FBPA inh-2	Rabbit aldolase	GAPDH coupling
COc1cc(CCN)c(OC)cc1Br	nt	nt	4%[157 µM]	nt	nt	nt	nt	nt	nt
O=C(c1cccc(F)c1)N1CCN(Cc2ccc3c(c2)OCO3)CC1	7%	?	7%	3%	nt	nt	nt	nt	nt
Cc1ccc(S(=O)(=O)CCCS(=O)(=O)c2ccc(C)cc2)cc1	-4%	8%	1%	19%	nt	nt	nt	nt	nt
NC(=O)C1CCN(CC(=O)Nc2nccs2)CC1	0%	3.5µM*	5%	-9%	?	-6%	-25%	1%	14%
COc1cc(/C=N/NC2=NS(=O)(=O)c3ccccc32)ccc1OC(C)=O	-9%	11µM*	6%	11%	7%	8%	7%	11%	8%
[Li+]	nt	-2%	nt	nt	nt	nt	nt	nt	nt
C/C(=N\NC(N)=S)c1ccccc1	1%	16µM*	-3%	-4%	27%	7%	6%	5%	7%
Cc1c(C(=O)O)c(C(=O)O)nc2ccc(N3CCOCC3)cc12	0%	11µM*	nt	nt	25%	8%	?	-21%	?
O=C(O)C1CCc2sc3[nH]c(=S)n(-c4ccccc4)c(=O)c3c21 (stereo unspecified)	-8%	20µM*	?	-1%	-6%[10.4 µM]	3%	-6%	5%	6%
Cc1nnc(N/N=C/c2ccc(-c3ccc(Br)cc3)o2)n1N	2%	16µM*	-1%	-30%	-3%	5%	?	?	-21%
COc1ccc([C@H]2N[C@]3(CCCN(Cc4ccc(C)cc4)C3=O)[C@H]3C(=O)N(Cc4ccccc4)C(=O)[C@@H]23)cc1	nt	nt	-3%	4%	nt	nt	nt	nt	nt
CCC(=O)NNC(=S)NC(=O)c1ccc(C)cc1	5%	18µM*	-5%	-22%	?	-5%	23%	-1%	13%
Cc1cc(C)cc(NCc2cc3c(cc2[N+](=O)[O-])OCO3)c1	-4%	-13%	0%	2%	nt	nt	nt	nt	nt
OC(COC(c1ccc(F)cc1)c1ccc(F)cc1)CN1CCCC(C(F)(F)F)C1 (stereo unspecified)	1%	14µM*	38%	-7%	?	-3%	2%	4%	-5%
C[C@H](NC(=O)c1ncn2c1C(=O)NC[C@@H]2C)c1ccccc1	nt	nt	0%	6%	nt	nt	nt	nt	nt
CN1CCc2c(sc(NC(=O)c3cc(Cl)sc3Cl)c2C(N)=O)C1	-2%	32µM*	1%	-5%	-65%	?	4%	2%	0%
O=C(CNCc1ccccn1)Nc1cc(C(F)(F)F)ccc1N1CCOCC1	-6%	16µM*	-9%	?	?	1%	6%	6%	9%
